Common to all, as to assay: NCI-60 one-dose screen, 48 h (100 = growth as untreated, 0 = no growth, -100 = all killed)
For one experiment, the system named is SK-MEL-2 melanoma. Conditions: 10 µM.
The test system of a further experiment is EKVX NSCLC. Conditions: 10 µM.
The subject of the next experiment is SN12C renal. Particulars: 10 µM.
The next experiment relates to UO-31 renal. Conditions: 10 µM.
A further experiment has as its system TK-10 renal. Particulars: 10 µM unless noted.
The subject of another experiment is ACHN renal. Conditions: 10 µM.
In a further experiment the test system is CAKI-1 renal. Particulars: 10 µM.
A further experiment concerns A498 renal. Particulars: 10 µM.
The next experiment deals with CCRF-CEM leukemia. Particulars: 10 µM.
Another experiment has as its system MOLT-4 leukemia. Particulars: 10 µM.

Molecules are shown by their SMILES. Compounds without any hit were thinned out: in the full panel of roughly 83,000, 20% have a hit.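 Note: values are percent growth. 100 is the growth of untreated cells, values between 100 and 0 indicate rising inhibition; between -100 and 0 indicates cell death.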 Values without a mark were called inactive. Activity calls are given as the source filed them. The calls were made as follows: active = growth percent below 10; inactive = the rest.

`COc1ccc2c(NCCCCCCCCNc3c4ccccc4nc4cc(OC)ccc34)c3ccccc3nc2c1`: the growth in the experiment with SK-MEL-2 melanoma is -67.3% (active); in the experiment on EKVX NSCLC, -79.6% (active); in the experiment with SN12C renal, -92.7% (active); with UO-31 renal, -76.2% (active); in the experiment on TK-10 renal, -72.9% (active); with ACHN renal it was -100% (active). Moreover, the growth in the experiment with CAKI-1 renal is -100% (active); in the experiment with A498 renal, -88.6% (active); in the experiment with CCRF-CEM leukemia, -42.4% (active); with MOLT-4 leukemia, -85.7% (active).
Turning to `c1cc[n+](C2c3ccccc3C([n+]3ccccc3)c3ccccc32)cc1` (stereo not given), the growth in the experiment on SK-MEL-2 melanoma was 92.8%; in the experiment on EKVX NSCLC, 48.3%; in the experiment on SN12C renal, 26.7%; with UO-31 renal, 61.8%; in the experiment with TK-10 renal it was 52%; with ACHN renal it was 91.8%. Also, the growth in the experiment with CAKI-1 renal is 87.3%; with A498 renal, 94.9%; in the experiment on CCRF-CEM leukemia it was -42.3% (active); in the experiment with MOLT-4 leukemia, 86.5%.
Take `O=C(O)C(Cc1ccccc1)C(=O)O`: the growth is 111% in the experiment on SK-MEL-2 melanoma; 106% in the experiment with EKVX NSCLC; 103% in the experiment on SN12C renal; 91.6% in the experiment on UO-31 renal; 105% in the experiment with TK-10 renal; 111% in the experiment on ACHN renal. The growth is 102% in the experiment on CAKI-1 renal, 89.1% in the experiment on A498 renal, 97.9% with CCRF-CEM leukemia and 116% in the experiment with MOLT-4 leukemia.
Take `NC(=S)NN=C1CCCC1`: the growth in the experiment on SK-MEL-2 melanoma is 104%; in the experiment on EKVX NSCLC, 65.4%; in the experiment on SN12C renal, 94.5%; with UO-31 renal it was 63.2%; in the experiment on TK-10 renal it was 105%; with ACHN renal, 107%. Moreover, the growth in the experiment with CAKI-1 renal was 102%; in the experiment with A498 renal, 85.6%; with CCRF-CEM leukemia, 42.7%; in the experiment on MOLT-4 leukemia, 66.1%.
Turning to `O=C1Cc2cc(O)ccc2O1`, the growth is 101% with SK-MEL-2 melanoma; 104% with EKVX NSCLC; 102% with SN12C renal; 83.7% with UO-31 renal; 115% in the experiment on TK-10 renal; 105% in the experiment with ACHN renal. Besides, the growth with CAKI-1 renal was 103%; with A498 renal, 92.7%; with CCRF-CEM leukemia, 94%; in the experiment with MOLT-4 leukemia, 91.2%.
`COc1ccc(C2(O)CCCCC2)cc1`: the growth is 107% with SK-MEL-2 melanoma; 105% with EKVX NSCLC; 101% in the experiment with SN12C renal; 97% in the experiment with UO-31 renal; 113% in the experiment on TK-10 renal; 115% with ACHN renal. Moreover, the growth with CAKI-1 renal is 100%; in the experiment on A498 renal, 86.9%; in the experiment with CCRF-CEM leukemia it was 96.1%; in the experiment on MOLT-4 leukemia, 97.5%.
Regarding `CCOC(=O)C(=O)C=P(c1ccccc1)(c1ccccc1)c1ccccc1`, the growth in the experiment with SK-MEL-2 melanoma was 99.6%; with EKVX NSCLC, 105%; in the experiment on SN12C renal, 103%; in the experiment with UO-31 renal, 90.2%; in the experiment with TK-10 renal it was 99%; with ACHN renal, 108%. The growth with CAKI-1 renal was 101%; with A498 renal, 105%; in the experiment on CCRF-CEM leukemia it was 99.9%; with MOLT-4 leukemia, 101%.
Consider `CCC/C=C(/C(C)=O)C(=O)OCC`, for which the growth with SK-MEL-2 melanoma is 132%; with EKVX NSCLC it was 168%; in the experiment with SN12C renal, 101%; with UO-31 renal it was 101%; in the experiment with TK-10 renal, 139%; in the experiment on ACHN renal, 103%. For the same molecule, the growth in the experiment on CAKI-1 renal is 128%; in the experiment on A498 renal, 132%; with CCRF-CEM leukemia, 143%; in the experiment on MOLT-4 leukemia, 135%.
With `C#C[C@H]1CCCCCC1O` (stereo not given in full), the growth was 101% with SK-MEL-2 melanoma; 104% in the experiment with EKVX NSCLC; 101% in the experiment with SN12C renal; 97.1% in the experiment with UO-31 renal; 109% in the experiment with TK-10 renal; 116% with ACHN renal. For the same molecule, the growth with CAKI-1 renal was 101%; in the experiment on A498 renal, 99.3%; in the experiment on CCRF-CEM leukemia, 97.1%; in the experiment with MOLT-4 leukemia, 98.4%.
`O=C(O)[C@@H]1[C@H]2C[C@H]3c4[nH]c5ccccc5c4CCN3C[C@@H]2CC[C@@H]1O`: the growth is 30.5% in the experiment on SK-MEL-2 melanoma; 110% in the experiment with EKVX NSCLC; 107% with SN12C renal; 82.8% with UO-31 renal; 104% with TK-10 renal; 100% with ACHN renal. Moreover, the growth with CAKI-1 renal is 105%; with A498 renal, 130%; with CCRF-CEM leukemia, 103%; in the experiment on MOLT-4 leukemia it was 139%.
Turning to `Cc1ccc(O)c(C(=O)c2ccccc2)c1`, the growth was 107% with SK-MEL-2 melanoma; 103% with EKVX NSCLC; 100% in the experiment on SN12C renal; 97.2% in the experiment on UO-31 renal; 111% in the experiment on TK-10 renal; 104% with ACHN renal. For the same molecule, the growth was 104% in the experiment with CAKI-1 renal, 78.7% with A498 renal, 55.8% in the experiment with CCRF-CEM leukemia and 112% in the experiment on MOLT-4 leukemia.
With `Cc1ccc(Cl)cc1N1C(=O)CC(Sc2ccccc2N)C1=O` (stereo not given), the growth is 107% with SK-MEL-2 melanoma; 104% in the experiment with EKVX NSCLC; 96.8% in the experiment with SN12C renal; 105% in the experiment on UO-31 renal; 114% with TK-10 renal; 94.2% in the experiment on ACHN renal. Further, the growth in the experiment with CAKI-1 renal was 97.2%; in the experiment on A498 renal, 103%; in the experiment with CCRF-CEM leukemia, 93.8%; in the experiment on MOLT-4 leukemia it was 74.7%.
As to `O=c1[nH]n(-c2ccccc2)c(=O)cc1Cl`, the growth in the experiment with SK-MEL-2 melanoma is 104%; with EKVX NSCLC, 110%; in the experiment with SN12C renal, 93.3%; in the experiment on UO-31 renal it was 84.7%; with TK-10 renal, 102%; in the experiment with ACHN renal, 98.5%. Also, the growth in the experiment on CAKI-1 renal is 121%; in the experiment with A498 renal, 108%; with CCRF-CEM leukemia, 106%; with MOLT-4 leukemia, 95.4%.
In the case of `Cc1cc(C)c(N)c(S(=O)(=O)O)c1`, the growth in the experiment on SK-MEL-2 melanoma was 93.6%; in the experiment on EKVX NSCLC, 101%; in the experiment on SN12C renal, 97.7%; in the experiment with UO-31 renal, 76.2%; in the experiment with TK-10 renal, 105%; in the experiment on ACHN renal, 96.6%. Moreover, the growth with CAKI-1 renal is 91.3%; with A498 renal, 142%; in the experiment on CCRF-CEM leukemia, 86%; in the experiment on MOLT-4 leukemia, 113%.
For the molecule `COc1ccc(Oc2c(I)cc(CC(NC(C)=O)C(=O)O)cc2I)cc1` (stereo not given), the growth with SK-MEL-2 melanoma was 102%; in the experiment on EKVX NSCLC it was 67.9%; with SN12C renal, 83.8%; in the experiment on UO-31 renal it was 71.7%; in the experiment with TK-10 renal it was 113%; in the experiment on ACHN renal it was 97.6%. The growth is 57.4% in the experiment on CAKI-1 renal, 79.7% in the experiment on A498 renal, 78.4% in the experiment with CCRF-CEM leukemia and 60.9% in the experiment on MOLT-4 leukemia.

The record behind these values is PubChem BioAssay (NCI).
